# According to PubChem BioAssay:
# Activity calls are given as the source filed them. Unless noted, the rule behind the calls is not given here.
# How the values were obtained:
# [1] = HepG2 liver cancer cell viability effects, profiling panel, resazurin fluorescence, 24 h, PK04 Diversity Set (AID 1172); conditions: higher = more signal
# [2] = basal S. cerevisiae growth modulation, no modifier, primary screen, OD600, strain BY4716, 24 h, basal condition (AID 1173); conditions: OD600, 24 h, higher = more signal, called active from +8 up or from −8 down
# [3] = MM1S myeloma cell viability, profiling panel, resazurin fluorescence, basal, 24 h, PK04 Diversity Set (AID 1174); conditions: higher = more signal, called active from +8 up or from −8 down;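 note: MM1S multiple myeloma cell line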
# [4] = molecular target: Dihydroorotate dehydrogenase (quinone), mitochondrial (Plasmodium falciparum (isolate 3D7)) (UniProt Q08210); experiment: PfDHODH enzyme inhibitors, primary screen, biochemical, C-terminal His tag, absorbance 600 nm (AID 1175); conditions: DCIP absorbance 600 nm, higher = more signal, called active from +8 up or from −8 down;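 note: recombinant parasite enzyme with a five histidine tag at its C terminus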
# [5] = P. aeruginosa biofilm formation inhibitors, primary screen, strain PAO1, LB-PBS medium, absorbance 600 nm (AID 1176); conditions: P. aeruginosa PAO1 growth/biofilm, A600, 12 h; higher = more signal
# [6] = S. cerevisiae RM11-1a growth modifiers, primary screen, strain RM11-1a, OD600, basal, 24 h (AID 1177); conditions: OD600, 24 h, higher = more signal, called active from +8 up or from −8 down;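 note: cultures grown under basal conditions with no added stressor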
# [7] = E. coli acrAB mutant growth effects, primary screen, E. coli filamentation inducers, strain DRC39, OD650, 24 h (AID 1178); conditions: higher = more signal, called active from +8 up or from −8 down;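 note: growth measured as culture turbidity by optical density at 650 nm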
# [8] = E. coli acrAB mutant growth effects, primary screen, E. coli filamentation inducers, strain DRC39, OD650, 48 h (AID 1179);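 note: screen aims at cell division blockers that make cells filament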; conditions: E. coli DRC39 delta-acrAB growth, higher = more signal, called active from +8 up or from −8 down
# [9] = RPMI8226 myeloma cell viability, profiling panel, resazurin fluorescence, basal, 24 h, PK04 Diversity Set (AID 1180); conditions: higher = more signal;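 note: RPMI8826 multiple myeloma cell line at 5000 cells per well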
# [10] = molecular target: E3 ubiquitin-protein ligase XIAP (Homo sapiens) (UniProt P98170); experiment: XIAP binders, primary screen, biophysical, small-molecule microarray, fluorescence 635 nm (AID 1181); conditions: small-molecule microarray binding, higher = more signal;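 note: score merges 667 nm emission and signal to noise over triplicate slides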
# [11] = test system: XIP peptide (Xip251-270) binding; experiment: small-molecule binders of XIP peptide, primary screen, biochemical, small-molecule microarray, fluorescence 635/667 nm, 0.1 µg/mL protein (AID 1182); conditions: fluorescent protein binding, 635 nm, higher = more signal, called active from +8 up or from −8 down
# XIP peptide (Xip251-270) = experiment: small-molecule binders of XIP peptide, primary screen, biochemical, small-molecule microarray, fluorescence 635/667 nm, 0.5 µg/mL protein (AID 1183); conditions: small-molecule microarray binding, fluorescence 635 nm; higher = more signal
# [12] = Plasmodium falciparum growth inhibition, primary screen, strain 3D7, DAPI fluorescence, 100 nL (AID 1184);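 note: parasites grown inside human red blood cells in medium with human serum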; conditions: P. falciparum 3D7 growth, 3 d, higher = more signal
# [13] = molecular target: Homeobox protein Hox-A13 (Mus musculus) (UniProt Q62424); experiment: inhibitors of HoxA13-DNA binding, primary screen, biochemical, fluorescence polarization, labeled oligonucleotide (AID 1185); conditions: 15 min, higher = more signal, called active from +8 up or from −8 down
# [14] = inhibitors of hydroxyurea-induced Chk1 phosphorylation, primary screen, imaging, HeLa, phospho-Chk1 antibody, percent positive cells (AID 1186); conditions: hydroxyurea-induced phospho-Chk1 immunofluorescence imaging, higher = more signal
# [15] = inhibitors of hydroxyurea-induced Chk1 phosphorylation, primary screen, imaging, HeLa, phospho-Chk1 nuclear intensity (AID 1187); conditions: hydroxyurea-induced phospho-Chk1 immunofluorescence imaging, higher = more signal
# Homeobox protein Hox-A13 (Mus musculus), sequence (Q62424 whole entry, looked up): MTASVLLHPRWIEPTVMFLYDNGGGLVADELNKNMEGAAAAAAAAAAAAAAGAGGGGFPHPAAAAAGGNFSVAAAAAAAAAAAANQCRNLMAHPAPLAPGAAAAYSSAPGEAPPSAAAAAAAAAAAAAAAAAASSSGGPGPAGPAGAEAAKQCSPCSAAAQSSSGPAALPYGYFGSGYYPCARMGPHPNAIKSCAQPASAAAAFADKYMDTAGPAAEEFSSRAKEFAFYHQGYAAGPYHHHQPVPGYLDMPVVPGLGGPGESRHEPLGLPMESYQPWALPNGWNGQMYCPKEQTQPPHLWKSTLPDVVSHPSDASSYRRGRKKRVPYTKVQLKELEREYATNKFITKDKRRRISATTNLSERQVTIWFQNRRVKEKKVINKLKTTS
# Dihydroorotate dehydrogenase (quinone), mitochondrial (Plasmodium falciparum (isolate 3D7)), sequence (Q08210 whole entry, looked up): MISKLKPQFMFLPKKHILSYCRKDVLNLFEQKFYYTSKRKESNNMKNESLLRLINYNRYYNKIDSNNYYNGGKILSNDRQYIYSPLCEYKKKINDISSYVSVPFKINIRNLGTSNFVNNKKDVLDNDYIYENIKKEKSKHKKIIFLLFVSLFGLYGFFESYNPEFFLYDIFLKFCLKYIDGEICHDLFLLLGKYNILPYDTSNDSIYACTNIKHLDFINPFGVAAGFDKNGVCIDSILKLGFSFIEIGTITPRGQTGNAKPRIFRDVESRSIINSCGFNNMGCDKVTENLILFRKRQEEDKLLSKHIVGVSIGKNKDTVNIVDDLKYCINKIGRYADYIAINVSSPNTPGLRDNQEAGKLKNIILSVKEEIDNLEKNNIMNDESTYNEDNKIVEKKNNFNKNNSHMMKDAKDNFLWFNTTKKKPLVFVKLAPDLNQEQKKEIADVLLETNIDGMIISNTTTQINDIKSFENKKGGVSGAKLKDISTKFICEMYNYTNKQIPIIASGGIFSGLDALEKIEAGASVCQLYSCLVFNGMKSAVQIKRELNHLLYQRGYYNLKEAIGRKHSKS
# E3 ubiquitin-protein ligase XIAP (Homo sapiens), sequence (P98170 whole entry, looked up): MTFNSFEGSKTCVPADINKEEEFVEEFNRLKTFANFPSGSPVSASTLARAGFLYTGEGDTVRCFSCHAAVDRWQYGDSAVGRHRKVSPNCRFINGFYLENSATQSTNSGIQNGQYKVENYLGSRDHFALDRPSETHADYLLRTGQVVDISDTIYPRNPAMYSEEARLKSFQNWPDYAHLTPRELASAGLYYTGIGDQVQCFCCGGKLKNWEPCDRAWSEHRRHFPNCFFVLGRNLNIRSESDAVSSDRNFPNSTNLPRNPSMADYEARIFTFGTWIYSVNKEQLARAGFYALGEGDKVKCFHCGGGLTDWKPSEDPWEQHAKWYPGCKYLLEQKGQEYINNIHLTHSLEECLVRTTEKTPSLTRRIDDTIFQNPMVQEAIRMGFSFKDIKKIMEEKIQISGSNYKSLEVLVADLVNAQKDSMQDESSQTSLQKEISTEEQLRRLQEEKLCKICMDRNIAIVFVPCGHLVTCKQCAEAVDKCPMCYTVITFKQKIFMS
Structure (SMILES),z-score [1],z-score [2],z-score [3],composite z-score [4],z-score [5],z-score [6],z-score [7],z-score [8],z-score [9],composite z-score [10],composite z-score [11],composite z-score (XIP peptide (Xip251-270)),z-score [12],z-score [13],z-score [14],z-score [15]
COC(=O)C1=CC(CCCO)=CC(C2CC2)N(Cc2cccc(OC(F)(F)F)c2)C=C1C(=O)OC (centres undefined),0.588,-1.76 (inactive),0.348 (inactive),-6.2 (inactive),0.034 (inactive),0.0808 (inactive),1.01 (inactive),1.1 (inactive),0.693,-0.22,0.737 (inactive),0.668,-1.37,-7.83 (inactive),-0.316 (inactive),-0.0702 (inactive)
COC(=O)c1ccc([C@H](NC(=O)c2ccccc2)[C@]2(C)C[C@H]2C2CCCCC2)cc1,0.38,1.28 (inactive),0.713 (inactive),-0.256 (inactive),0.371 (inactive),0.832 (inactive),-1 (inactive),-0.768 (inactive),0.293,-0.127,-0.317 (inactive),-0.199,-0.631,3.23 (inactive),-0.198 (inactive),-0.123 (inactive)
C/C=C/CN(C(=O)C#Cc1ccccc1)[C@H](CO[Si](C)(C)C(C)(C)C)c1ccccc1,0.704,-0.161 (inactive),1.79 (inactive),-3.11 (inactive),-0.966 (inactive),-0.36 (inactive),2 (inactive),0.846 (inactive),3.51,-0.193,-0.617 (inactive),-0.109,-2.04,1.99 (inactive),-0.288 (inactive),-0.0994 (inactive)
CC(C)[Si](C#CCCCC#N)(O[C@H](c1ccccc1)c1cn([C@H](C)c2ccccc2)nn1)C(C)C,0.592,-1.06 (inactive),0.181 (inactive),0.31 (inactive),0.559 (inactive),-0.802 (inactive),-0.708 (inactive),-0.482 (inactive),0.409,0.172,-0.301 (inactive),0.415,-0.133,-0.445 (inactive),-0.228 (inactive),-0.174 (inactive)
C=CCC(OC(C)=O)[C@@H]1[C@@H](N(Cc2ccc(-c3cccc(C(F)(F)F)c3)o2)C(=O)c2cccc3ccccc23)c2cc(OCCCO)ccc2N1C(=O)c1ccc2ccccc2n1 (some centres undefined),-0.892,-0.606 (inactive),-0.864 (inactive),0.995 (inactive),-0.51 (inactive),0.356 (inactive),0.249 (inactive),-0.195 (inactive),-0.804,-0.227,-0.279 (inactive),-0.0301,-2.15,-2.09 (inactive),-0.131 (inactive),0.228 (inactive)
COC(=O)C1(CC(C)C)C=C2C(=C(C(C)C)C(=O)C2C)CN1 (centres undefined),-0.947,1.46 (inactive),-1.56 (inactive),-1.18 (inactive),0.399 (inactive),0.271 (inactive),-0.592 (inactive),-0.113 (inactive),-1.97,0.732,-0.418 (inactive),0.172,1.24,-6.06 (inactive),0.677 (inactive),0.675 (inactive)
CC1CC/C=C\[C@H]2OC34C=CCN(CCN5CCOCC5)C(=O)[C@H]3N(CCCCCCO)C(=O)[C@@H]4C2C(=O)O1 (some centres undefined),-0.655,-0.195 (inactive),-0.513 (inactive),0.85 (inactive),-0.717 (inactive),0.615 (inactive),0.125 (inactive),0.602 (inactive),0.761,0.288,0.135 (inactive),0.935,1.04,-5.39 (inactive),-0.453 (inactive),0.519 (inactive)
COc1ccccc1CN1C(=O)c2ccccc2[C@](Cc2ccccc2I)(C(=O)NCCCN(C)C)[C@@H]1c1ccc(CO)cc1,-6.49,-10.3 (active),-9.07 (active),-0.572 (inactive),1.57 (inactive),-0.133 (inactive),-1.17 (inactive),-2.71 (inactive),-6.58,-0.175,0.287 (inactive),0.808,-2.36,1.61 (inactive),-0.215 (inactive),-0.184 (inactive)
CCOC(=O)C1=C(C(=O)OCC)N(S(=O)(=O)CC[Si](C)(C)C)[C@H](c2ccccc2)CC1,0.95,1.77 (inactive),-2.4 (inactive),-0.493 (inactive),0.201 (inactive),1.73 (inactive),-0.203 (inactive),-0.238 (inactive),-4.03,-0.127,-0.177 (inactive),0.201,-1.81,-2.79 (inactive),-0.184 (inactive),-0.535 (inactive)
